Here are results for 36 compounds from PubChem BioAssay.

In the experiment the test system is Lefty1. Description: Lefty1 binders on small-molecule microarrays, primary screen, biochemical, small-molecule microarray, 635/667 nm fluorescence (AID 1139). Conditions: small-molecule microarray binding, fluorescence 635/667; higher = more signal.
In the case of `CC(CCN1CCCc2nc(C)c(C)cc21)=NOC(C)CN1CCCCc2nc(C)c(C)cc21` (stereo unspecified), the composite z-score turned out to be 0.91.
The result for `CCN1C(=O)[C@@H]2[C@H]3C(=CC[C@@H]2C1=O)C1(OCCCO1)[C@H]1O[C@H]1[C@H]3O` reads 0.946; that for `Cc1ccc(S(=O)(=O)N[C@@H]2COC(=O)[C@@H](C)COC(=O)CC=C[C@H]2C)cc1`, 0.383; that for `COC(=O)C1=C(C)N(Cc2ccccc2)[C@]23O[C@](C(=O)OC)(C(=O)N2[C@@H]1c1ccccc1)C(C(=O)OC)=C3C(=O)OC`, 1.09.
As for `CC(C)CON=C1C[C@@H](O)[C@@H](O)[C@@H]2[C@@H]3C(=O)N(c4ccc(F)cc4F)C(=O)[C@@H]3CC[C@H]12`, the composite z-score turned out to be 1.13.
The compound `CCOC(=O)CCN1C(=O)[C@H]2[C@H]3[C@H](O)[C@H](O)CC(=NOCC(C)C)[C@H]3CC[C@H]2C1=O` registered a composite z-score of -0.0892.
Then `CC(C)=CCCC(C)=CCON=C1C[C@@H](O)[C@@H](O)[C@@H]2[C@@H]3C(=O)N(C(C)(C)C)C(=O)[C@@H]3CC[C@H]12`, with 0.536.
`C[C@H]1CC[C@H]2C(=O)O[C@H](COc3ccc(C(C)(C)C)cc3)CN2[C@@H]1c1ccc(Br)cc1` came in with a composite z-score of 0.395.
In turn, `COC(=O)CC=C[C@@H](C)[C@@H](C=NO[C@@H]1O[C@H](COC(C)=O)[C@@H](OC(C)=O)[C@H](OC(C)=O)[C@H]1OC(C)=O)NS(=O)(=O)c1ccc(C)cc1` registered a composite z-score of 0.647.
`CCOC(=O)[C@H](CC(C)C)NC(=O)CCC1CC(OC(=O)NCc2cccc3ccccc23)CC2(CCCC(COC(=O)NCc3ccncc3)O2)O1` (stereo partly specified) registered a composite z-score of 1.01.
`CC(CCN1CCCc2nc(C)c(C)cc21)=NO[C@@H](C)c1cc(-c2c(C)cc(C)cc2C)no1` had a composite z-score of 0.643.
The result for `O=C1[C@H]2[C@H]3[C@H](O)[C@H](O)CC(=NO[C@@H]4O[C@H](CO)[C@@H](O)[C@H](O)[C@H]4O)[C@H]3CC[C@H]2C(=O)N1c1cccc(Oc2ccccc2)c1` reads 0.802; that for `CCOC(=O)NN=C1C[C@@H](O)[C@@H](O)[C@@H]2[C@@H]3C(=O)N(c4ccc(F)cc4F)C(=O)[C@@H]3CC[C@@H]12`, 0.775.
The result for `C[C@H]1CC[C@H]2C(=O)OC(CO)CN2[C@@H]1c1ccc(Br)cc1` (stereo partly specified) reads -0.0811; that for `Cn1c(=O)n2n(c1=O)[C@H]1[C@H](O)[C@@H]3O[C@@H]3C(=NOCc3ccccc3)[C@H]1CC2`, 0.3; that for `O=c1n(-c2ccccc2)c(=O)n2n1CC[C@@H]1C(=NOCc3ccccc3)[C@H]3O[C@H]3[C@@H](O)[C@@H]12`, 0.293.
Then `C[C@@H]1CC[C@H]2C(=O)O[C@@H](Cc3ccccc3)CN2[C@H]1c1ccc(Br)cc1`, with 0.495; and `CO[C@H]1COC(=O)[C@@H](C)COC(=O)[C@H](C)NC(=O)CC=C[C@H]1C`, with 1.58.
`CO[C@H]1COC(=O)CC=C[C@H](C)[C@@H](OC)COC(=O)[C@@H](C)COC(=O)CC=C[C@@H]1C` registered a composite z-score of 1.55.
For the compound `COC(=O)CC=C[C@@H](C)[C@@H](C=NOCC[C@@H]1C=C[C@H](OC(C)=O)[C@@H](COC(C)=O)O1)NS(=O)(=O)c1ccc(C)cc1`, the composite z-score stood at 0.36.
On to `CCOC(=O)CCN1C(=O)[C@H]2[C@H]3[C@H](O)[C@H](O)CC(=NNC(=O)OCc4ccccc4)[C@@H]3CC[C@H]2C1=O`, for which the composite z-score is 0.699.
Then `CC(C)=CCCC(C)=CCON=C1C[C@@H](O)[C@@H](O)[C@@H]2[C@@H]3C(=O)N(Cc4ccccc4)C(=O)[C@@H]3CC[C@@H]12`, with 0.894.
Then `C[C@@H](ON=C1[C@H]2CCn3c(=O)n(-c4ccccc4)c(=O)n3[C@H]2[C@H](O)[C@@H]2O[C@H]12)c1cn([C@@H]2COC[C@H]2O)nn1`, with 0.691; and `COc1cc(O)c(C(=O)C=Cc2ccc3c(c2)OCO3)c(OC)c1`, with 0.707.
Then `COC(=O)CC=C[C@@H](C)[C@@H](C=NO[C@H](C)c1cn([C@H](CO)Cc2ccccc2)nn1)NS(=O)(=O)c1ccc(C)cc1`, with 0.19; and `COc1ccc(O[C@H]2C=C[C@@H](c3ccccc3)O[C@@H]2COC(=O)CCC(C)=NO[C@@H]2O[C@H](COC(C)=O)[C@@H](OC(C)=O)[C@H](OC(C)=O)[C@H]2OC(C)=O)cc1`, with 0.742; and `CCOC(=O)NN=C1C[C@@H](O)[C@@H](O)[C@@H]2[C@@H]3C(=O)N(Cc4ccc5c(c4)OCO5)C(=O)[C@@H]3CC[C@H]12`, with 0.285.
In the case of `CCOC(=O)[C@H](CC(C)C)NC(=O)CCC1CC(OC(=O)NCc2cccc3ccccc23)CC2(CCCC(COC(=O)NCCC(C)C)O2)O1` (stereo partly specified), the composite z-score turned out to be 0.606.
Regarding `CC(C)=CCCC(C)=CCON=C1C[C@@H](O)[C@@H](O)[C@@H]2[C@@H]3C(=O)N(C[C@@H]4CCCO4)C(=O)[C@@H]3CC[C@H]12`, the composite z-score worked out at 1.24.
The result for `CC=CC1=C(CO)C(=O)[C@@H]2O[C@@H]2C1=O` reads 1.34; that for `CO[C@H]1COC(=O)CCC[C@@H](C)[C@H](OC)COC(=O)[C@@H](C)NC(=O)CC=C[C@@H]1C`, 1.42; that for `COc1ccc(O[C@H]2C=C[C@@H](c3ccccc3)O[C@@H]2COC(=O)CCC(C)=NOC[C@@H](O)[C@H]2O[C@@H]3OC(C)(C)O[C@@H]3[C@H]2O)cc1`, 0.334.
Then `O=C(NN=C1C[C@@H](O)[C@@H](O)[C@@H]2[C@@H]3C(=O)N(Cc4ccccc4)C(=O)[C@@H]3CC[C@@H]12)OCc1ccccc1`, with 0.321.
The result for `CCOC(=O)[C@H](CC(C)C)NC(=O)CCC1CC(OC(=O)NCc2cccc3ccccc23)CC2(CCCC(COC(=O)NCCc3ccc(Cl)cc3)O2)O1` (stereo partly specified) reads 0.863; that for `CO[C@@H]1C=CCC(=O)N2CCC[C@H]2C(=O)OC[C@@H](C)C(=O)OC[C@H]1C`, 0.925.
For `CC(C)CON=C1C[C@@H](O)[C@@H](O)[C@@H]2[C@@H]3C(=O)N(C4CCCCC4)C(=O)[C@@H]3CC[C@H]12`, the composite z-score was found to be 0.837.
